Target: SpBzz1-D2
Assay: SPOT peptide array binding signal intensity (averaged, normalized) (arbitrary units (background-subtracted, floor 0; scale differs between SH3 domains)); higher = stronger binding of the SH3 domain to the peptide
Summary of the method: (§1)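 SH3 domains from four yeast species were expressed as GST fusions in E. coli BL21(DE3) and purified on glutathione Sepharose. Each was incubated at 10 μg/ml overnight at 4°C in TBS-based blocking buffer on cellulose membranes bearing synthetic 15-mer peptides, in which serines replaced cysteines. Bound protein was detected with anti-GST antibody, an HRP anti-mouse secondary and luminol, then imaged and quantified with Genespotter. The binding signal is the normalized, background-subtracted spot intensity averaged over replicates, in arbitrary units that are not the same from one domain to another.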

Row | Binder | SPOT peptide array binding signal intensity
1 | DKSRPPRPPPKPLHL | 1.5

Target: SpCyk3
Assay: as above
Summary of the method: as §1

Row | Binder | SPOT peptide array binding signal intensity
2 | DKSRPPRPPPKPLHL | 1

Target: SpHof1
Assay: as above
Summary of the method: as §1

Row | Binder | SPOT peptide array binding signal intensity
3 | DKSRPPRPPPKPLHL | ≤ 0

Target: SpHof1-2
Assay: as above
Summary of the method: as §1

Row | Binder | SPOT peptide array binding signal intensity
4 | DKSRPPRPPPKPLHL | ≤ 0

Target: SpHof1-3
Assay: as above
Summary of the method: as §1

Row | Binder | SPOT peptide array binding signal intensity
5 | DKSRPPRPPPKPLHL | 90.8

Target: SpHse1
Assay: as above
Summary of the method: as §1

Row | Binder | SPOT peptide array binding signal intensity
6 | DKSRPPRPPPKPLHL | 16.8

Target: SpLsb1
Assay: as above
Summary of the method: as §1

Row | Binder | SPOT peptide array binding signal intensity
7 | DKSRPPRPPPKPLHL | 362

Target: SpLsb4
Assay: as above
Summary of the method: as §1

Row | Binder | SPOT peptide array binding signal intensity
8 | DKSRPPRPPPKPLHL | 746

Target: SpMyo1
Assay: as above
Summary of the method: as §1

Row | Binder | SPOT peptide array binding signal intensity
9 | DKSRPPRPPPKPLHL | 466

Target: SpNbp2
Assay: as above
Summary of the method: as §1

Row | Binder | SPOT peptide array binding signal intensity
10 | DKSRPPRPPPKPLHL | ≤ 0

Target: SpPex13
Assay: as above
Summary of the method: as §1

Row | Binder | SPOT peptide array binding signal intensity
11 | DKSRPPRPPPKPLHL | ≤ 0

Target: SpRvs167
Assay: as above
Summary of the method: as §1

Row | Binder | SPOT peptide array binding signal intensity
12 | DKSRPPRPPPKPLHL | 276

Target: SpSla1-D1-D2
Assay: as above
Summary of the method: as §1

Row | Binder | SPOT peptide array binding signal intensity
13 | DKSRPPRPPPKPLHL | ≤ 0

Target: SpSla1-D3
Assay: as above
Summary of the method: as §1

Row | Binder | SPOT peptide array binding signal intensity
14 | DKSRPPRPPPKPLHL | ≤ 0

Target: AgAbp1
Assay: as above
Summary of the method: as §1

Row | Binder | SPOT peptide array binding signal intensity
15 | ITHRLRISIPGITGR | 4.5

Target: AgBbc1
Assay: as above
Summary of the method: as §1

Row | Binder | SPOT peptide array binding signal intensity
16 | ITHRLRISIPGITGR | 199

Target: AgBem1-D1
Assay: as above
Summary of the method: as §1

Row | Binder | SPOT peptide array binding signal intensity
17 | ITHRLRISIPGITGR | 314

Target: AgBzz1-D1
Assay: as above
Summary of the method: as §1

Row | Binder | SPOT peptide array binding signal intensity
18 | ITHRLRISIPGITGR | 121

Target: AgBzz1-D2
Assay: as above
Summary of the method: as §1

Row | Binder | SPOT peptide array binding signal intensity
19 | ITHRLRISIPGITGR | 236

Target: AgCyk3
Assay: as above
Summary of the method: as §1

Row | Binder | SPOT peptide array binding signal intensity
20 | ITHRLRISIPGITGR | 10

Target: AgFus1
Assay: as above
Summary of the method: as §1

Row | Binder | SPOT peptide array binding signal intensity
21 | ITHRLRISIPGITGR | 1770

Target: AgHof1
Assay: as above
Summary of the method: as §1

Row | Binder | SPOT peptide array binding signal intensity
22 | ITHRLRISIPGITGR | 112

Target: AgHse1
Assay: as above
Summary of the method: as §1

Row | Binder | SPOT peptide array binding signal intensity
23 | ITHRLRISIPGITGR | 580

Target: AgLsb1
Assay: as above
Summary of the method: as §1

Row | Binder | SPOT peptide array binding signal intensity
24 | ITHRLRISIPGITGR | 54.5

Target: AgLsb4
Assay: as above
Summary of the method: as §1

Row | Binder | SPOT peptide array binding signal intensity
25 | ITHRLRISIPGITGR | 687

Target: AgMyo5
Assay: as above
Summary of the method: as §1

Row | Binder | SPOT peptide array binding signal intensity
26 | ITHRLRISIPGITGR | ≤ 0

Target: AgNbp2
Assay: as above
Summary of the method: as §1

Row | Binder | SPOT peptide array binding signal intensity
27 | ITHRLRISIPGITGR | 101

Target: AgRvs167
Assay: as above
Summary of the method: as §1

Row | Binder | SPOT peptide array binding signal intensity
28 | ITHRLRISIPGITGR | 16.7

Target: AgSho1
Assay: as above
Summary of the method: as §1

Row | Binder | SPOT peptide array binding signal intensity
29 | ITHRLRISIPGITGR | 329

Target: AgSla1-D1-D2
Assay: as above
Summary of the method: as §1

Row | Binder | SPOT peptide array binding signal intensity
30 | ITHRLRISIPGITGR | 116

Target: AgSla1-D3
Assay: as above
Summary of the method: as §1

Row | Binder | SPOT peptide array binding signal intensity
31 | ITHRLRISIPGITGR | 6

Target: CaAbp1-D1
Assay: as above
Summary of the method: as §1

Row | Binder | SPOT peptide array binding signal intensity
32 | ITHRLRISIPGITGR | 111

Target: CaAbp1-D2
Assay: as above
Summary of the method: as §1

Row | Binder | SPOT peptide array binding signal intensity
33 | ITHRLRISIPGITGR | 39

Target: CaBbc1
Assay: as above
Summary of the method: as §1

Row | Binder | SPOT peptide array binding signal intensity
34 | ITHRLRISIPGITGR | 306

Target: CaBem1-D1
Assay: as above
Summary of the method: as §1

Row | Binder | SPOT peptide array binding signal intensity
35 | ITHRLRISIPGITGR | 84

Target: CaBzz1-D1
Assay: as above
Summary of the method: as §1

Row | Binder | SPOT peptide array binding signal intensity
36 | ITHRLRISIPGITGR | 362

Target: CaBzz1-D2
Assay: as above
Summary of the method: as §1

Row | Binder | SPOT peptide array binding signal intensity
37 | ITHRLRISIPGITGR | 226

Target: CaCyk3
Assay: as above
Summary of the method: as §1

Row | Binder | SPOT peptide array binding signal intensity
38 | ITHRLRISIPGITGR | 37.5

Target: CaFus1
Assay: as above
Summary of the method: as §1

Row | Binder | SPOT peptide array binding signal intensity
39 | ITHRLRISIPGITGR | 2510

Target: CaHof1
Assay: as above
Summary of the method: as §1

Row | Binder | SPOT peptide array binding signal intensity
40 | ITHRLRISIPGITGR | 1.75

Target: CaHse1
Assay: as above
Summary of the method: as §1

Row | Binder | SPOT peptide array binding signal intensity
41 | ITHRLRISIPGITGR | 62.5

Target: CaLsb1
Assay: as above
Summary of the method: as §1

Row | Binder | SPOT peptide array binding signal intensity
42 | ITHRLRISIPGITGR | 5

Target: CaLsb4
Assay: as above
Summary of the method: as §1

Row | Binder | SPOT peptide array binding signal intensity
43 | ITHRLRISIPGITGR | 141

Target: CaMyo5
Assay: as above
Summary of the method: as §1

Row | Binder | SPOT peptide array binding signal intensity
44 | ITHRLRISIPGITGR | 20.8

Source: the supplement of paper PMC4466140
